The nature of the assay: general mammalian cell viability loss – activator set, cherry-pick, cytotoxicity control for miR-122 modulator project, dose response (AID 720690).

Results with a measured potency or affinity are listed apart. The source made the active and inactive calls.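 The calls were made as follows: active = every repeat run showing a signal drop whose fitted half-maximal concentration is at most twice the top tested concentration; inconclusive = repeat runs disagree, or flat partial drop, or poor fit; inactive = the rest.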

With `O=C(Nc1ccc(F)cc1)N1C[C@H]2[C@@H](c3ccccc31)[C@H](CO)N2C(=O)c1ccncc1`, the call was inactive.
Then `CCC(=O)NC[C@H]1[C@H](c2ccc(C3=CCCC3)cc2)[C@H](CO)N1C(C)=O`, with “inactive”; and `CCN(C[C@@H]1[C@@H](c2ccccc2)[C@@H](CO)N1C(=O)COC)S(C)(=O)=O`, with “inactive”; and `CN1C(=O)c2cc(NC(=O)C3CC3)ccc2OC[C@@H]2O[C@H](CC(=O)NCCN3CCCC3)CC[C@H]21`, with “inactive”.
As to `COCC(=O)N(C)C[C@H]1Oc2cc(-c3ccccc3F)ccc2S(=O)(=O)N([C@H](C)CO)C[C@H]1C`, the compound was classed as inactive.
With `CCC(=O)Nc1ccc2c(c1)C(=O)N(C)[C@@H]1CC[C@H](CC(=O)Nc3cccc(OC)c3)O[C@@H]1CO2`, the outcome was inactive.
Then `CNC(=O)C[C@H]1CC[C@@H]2[C@@H](COc3ccc(NC(=O)c4cccc(OC)c4)cc3C(=O)N2C)O1`, with “inactive”; and `C[C@@H]1CN([C@H](C)CO)S(=O)(=O)c2ccc(C3=CCCC3)cc2O[C@@H]1CN(C)C(=O)Cc1ccncc1`, with “inactive”.
The entry for `Cc1ccc(NCC(=O)c2ccccc2)cc1Cl` is “inactive”; for `CN1C(=O)c2cc(NC(=O)c3cccc(F)c3)ccc2OC[C@@H]2O[C@@H](CC(=O)NC3CCC3)CC[C@@H]21` it is “inactive”.
The entry for `COC(=O)c1nn(-c2ccccc2)c(Sc2ccc(Cl)cc2)c1/C=N/O` is “inactive”; for `COC(=O)C[C@H]1CC[C@@H]2[C@@H](COc3ccc(NC(=O)c4cnccn4)cc3C(=O)N2C)O1` it is “inactive”.
`C[C@@H]1CN([C@@H](C)CO)S(=O)(=O)c2ccc(C#CC3(O)CCCC3)cc2O[C@@H]1CN(C)C(=O)c1cccnc1`: the result was inactive.
Then `COc1ccc(-c2nc(NC(=O)CSc3nnc(C)s3)ns2)cc1`, with “inactive”; and `CN1C(=O)c2cc(NC(=O)Nc3ccccc3Cl)ccc2OC[C@H]2O[C@H](CC(=O)O)CC[C@@H]21`, with “inactive”.
In the case of `COC(=O)C[C@@H]1CC[C@H]2[C@@H](COc3ccc(NC(=O)c4ccc(C(F)(F)F)cc4)cc3C(=O)N2C)O1`, the call was inactive.
The entry for `CO[C@H]1CN(C)C(=O)c2ccc(NC(C)=O)cc2OC[C@@H](C)N(C(=O)CC2CC2)C[C@H]1C` is “inactive”; for `CCCNC(=O)N1[C@H](CNC(=O)c2ccc(F)cc2)[C@H](c2ccccc2)[C@@H]1CO` it is “inactive”; for `CN1C(=O)c2cc(NC(=O)c3cccc(F)c3)ccc2OC[C@H]2O[C@H](CC(=O)NC3CCC3)CC[C@H]21` it is “inactive”.
For `CC(C)OCCCNC(=O)c1ccncc1`, the call was inactive.
Then `CO[C@@H]1CN(C)C(=O)c2cc(NC(=O)NC(C)C)ccc2OC[C@H](C)N(Cc2cncnc2)C[C@H]1C`, with “inactive”; and `C/C=C/c1ccc([C@H]2[C@@H](CNC(=O)CC)N(Cc3ccccn3)[C@H]2CO)cc1`, with “inactive”.
The entry for `CN(C)CCCNC(=O)C[C@@H]1CC[C@@H]2[C@@H](COc3ccc(NC(=O)NC4CCCC4)cc3C(=O)N2C)O1` is “inactive”; for `CCC(=O)N1[C@H](CO)[C@H]2c3ccccc3N(C(=O)CC(F)(F)F)C[C@H]21` it is “inactive”; for `COc1ccccc1NC(=O)Nc1ccc2c(c1)C(=O)N(C)[C@H]1CC[C@H](CC(=O)Nc3ccc4c(c3)COC4)O[C@@H]1CO2` it is “inactive”.
The entry for `CCN(C[C@@H]1[C@@H](c2ccc(C3=CCCCC3)cc2)[C@@H](CO)N1CC1CC1)C(C)=O` is “inactive”; for `CCN(C[C@@H]1N[C@@H](CO)[C@@H]1c1ccc(C2=CCCC2)cc1)C(=O)c1cccnc1` it is “inactive”; for `CC(C)C(=O)Nc1ccc2c(c1)C(=O)N(C)[C@@H]1CC[C@H](CC(=O)O)O[C@H]1CO2` it is “inactive”.
Take `COCC(=O)N(C[C@@H]1[C@@H](c2ccccc2)[C@@H](CO)N1C(=O)NC(C)C)C(C)C`: the compound was classed as inactive.
The entry for `CC(C)c1ccc(CNC(=O)CSCC(=O)Nc2ccc3ccccc3c2)cc1` is “inactive”.
The entry for `CN1C(=O)c2cc(NS(=O)(=O)c3cccc(F)c3)ccc2OC[C@@H]2O[C@@H](CC(=O)O)CC[C@@H]21` is “inactive”.
Then `CCN(C[C@@H]1[C@@H](c2ccccc2)[C@@H](CO)N1S(C)(=O)=O)C(=O)C1CC1`, with “inactive”.
On to `CCC(=O)Nc1ccc2c(c1)C(=O)N(C)[C@@H]1CC[C@H](CC(=O)NCCN3CCCCC3)O[C@H]1CO2`, for which the outcome was inactive.
Take `O=C(Nc1ccccc1F)N1[C@H](CO)[C@@H]2c3ccccc3NC[C@@H]21`: the result was inactive.
The entry for `Cc1cccc(NC(=O)Nc2ccc3c(c2)C(=O)N(C)[C@@H]2CC[C@H](CC(=O)NCc4ccccc4Cl)O[C@H]2CO3)c1` is “inactive”; for `C=CCc1c(OC)ccc2ccc(=O)oc12` it is “inactive”.
Then `CN(C(=O)C12CC3CC(CC(C3)C1)C2)C1CCS(=O)(=O)C1` (configuration not stated), with “inactive”; and `CN1C(=O)c2cc(NC(=O)c3cccs3)ccc2OC[C@@H]2O[C@@H](CC(=O)NCC(F)(F)F)CC[C@H]21`, with “inactive”; and `CC(=O)N1[C@H](CO)[C@@H](c2ccccc2)[C@H]1CN(C)C(=O)CN1CCOCC1`, with “inactive”.
As for `CCCNC(=O)Nc1ccc2c(c1)C(=O)N(C)[C@@H]1CC[C@@H](CC(=O)NCC3CCCCC3)O[C@H]1CO2`, the call was inactive.
The entry for `CCNC(=O)C[C@H]1CC[C@@H]2[C@H](COc3ccc(NC(=O)Nc4cccc(OC)c4)cc3C(=O)N2C)O1` is “inactive”; for `CC(C)C(=O)Nc1ccc2c(c1)C(=O)N(C)[C@@H]1CC[C@H](CC(=O)NCC3CC3)O[C@H]1CO2` it is “inactive”.
In the case of `CN1C(=O)c2cc(NC(=O)c3cccc(F)c3)ccc2OC[C@H]2O[C@H](CC(=O)N3CCc4ccccc4C3)CC[C@H]21`, the compound was classed as inactive.
Then `c1ccc(-c2nnc3n2CCCC3)cc1`, with “inactive”.
Consider `CCC(=O)N1C[C@H]2[C@@H](c3ccccc31)[C@H](CO)N2C(=O)Nc1ccccc1F`, for which the compound was classed as inactive.
Then `CNC(=O)C[C@@H]1CC[C@H]2[C@@H](COc3ccc(NC(=O)c4cccc(OC)c4)cc3C(=O)N2C)O1`, with “inactive”; and `CN(C)CCCNC(=O)C[C@@H]1CC[C@H]2[C@H](COc3ccc(NC(=O)c4cccc(F)c4)cc3C(=O)N2C)O1`, with “inactive”; and `COC(=O)C[C@@H]1CC[C@H]2[C@@H](COc3ccc(NC(=O)Nc4ccccc4C)cc3C(=O)N2C)O1`, with “inactive”.
`c1cnc(N2CCN(Cc3c[nH]c4ccccc34)CC2)nc1`: the result was inactive.
The entry for `COc1ccc(C#Cc2ccc3c(c2)O[C@H](CN(C)C(=O)CN2CCOCC2)[C@H](C)CN([C@H](C)CO)S3(=O)=O)cc1` is “inactive”.
Turning to `C[C@@H]1CN([C@@H](C)CO)C(=O)c2cc(NC(=O)NC3CCCCC3)ccc2O[C@@H]1CN(C)C(=O)Nc1ccc2c(c1)OCO2`, the call was inactive.
The entry for `COc1ccc(C#Cc2ccc3c(c2)O[C@H](CN(C)C(=O)CN2CCOCC2)[C@H](C)CN([C@@H](C)CO)S3(=O)=O)cc1` is “inactive”; for `CN(C)CCCNC(=O)C[C@H]1CC[C@H]2[C@H](COc3ccc(NS(C)(=O)=O)cc3C(=O)N2C)O1` it is “inactive”; for `Cc1ccccc1-c1nc(CN2CCCC(C(=O)NCCCN3CCOCC3)C2)c(C)o1` (configuration not stated) it is “inactive”.
The entry for `COc1ccc(S(=O)(=O)Nc2cc(C)cc(C)n2)c2ccccc12` is “inactive”; for `Cc1oc(-c2ccc(Cl)cc2)nc1CN1CCCC(C(=O)NCc2ccco2)C1` (configuration not stated) it is “inactive”; for `CNC(=O)C[C@H]1CC[C@H]2[C@@H](COc3ccc(NC(=O)C(C)C)cc3C(=O)N2C)O1` it is “inactive”.
The entry for `CN(C)CCNC(=O)C1CC(=O)N(c2ccc(F)c(Cl)c2)C1` (configuration not stated) is “inactive”.
As for `COc1cccc(C(=O)Nc2ccc3c(c2)C(=O)N(C)[C@H]2CC[C@H](CC(=O)NCc4ccc(F)cc4)O[C@H]2CO3)c1`, the compound was classed as inactive.
On to `CN1C(=O)c2cc(NC(=O)c3cccs3)ccc2OC[C@@H]2O[C@@H](CC(=O)NCCN3CCCCC3)CC[C@@H]21`, for which the call was inactive.
Then `CN1C(=O)c2cc(NC(=O)c3cccc(F)c3)ccc2OC[C@H]2O[C@@H](CC(=O)NC3CCC3)CC[C@H]21`, with “inactive”.
Then `CCNC(=O)Nc1ccc2c(c1)C(=O)N(C)[C@H]1CC[C@H](CC(=O)NCCOC)O[C@@H]1CO2`, with “inactive”; and `CN1C(=O)c2cc(NC(=O)c3cccs3)ccc2OC[C@H]2O[C@@H](CC(=O)NCCN3CCCCC3)CC[C@H]21`, with “inactive”.
Then `CN1C[C@H]2[C@@H](c3ccccc31)[C@@H](CO)N2C(=O)C1CCOCC1`, with “inactive”; and `C[C@@H]1CN([C@@H](C)CO)S(=O)(=O)c2ccc(C#Cc3ccncc3)cc2O[C@@H]1CN(C)C(=O)Nc1ccc2c(c1)OCO2`, with “inactive”.
For the compound `Cc1nn(C)cc1NC(=O)C[C@H]1CC[C@H]2[C@H](COc3ccc(NC(=O)c4cccc(F)c4)cc3C(=O)N2C)O1`, the result was inactive.
For the compound `CCC(=O)N1[C@H](CN(C(C)C)S(C)(=O)=O)[C@H](c2ccccc2)[C@@H]1CO`, the result was inactive.
As for `C[C@H](CO)N1C[C@H](C)[C@@H](CN(C)Cc2ccc(-c3ccccc3)cc2)Oc2ncc(C#CCN(C)C)cc2C1=O`, the compound was called inactive.
As for `COCCNC(=O)C[C@H]1CC[C@@H]2[C@@H](COc3ccc(NS(=O)(=O)c4ccc(Cl)cc4)cc3C(=O)N2C)O1`, the compound was called inactive.
On to `CNC(=O)C[C@@H]1CC[C@H]2[C@@H](COc3ccc(NC(=O)C(C)C)cc3C(=O)N2C)O1`, for which the compound was called inactive.
With `C/C=C/c1ccc([C@H]2[C@@H](CO)N(C(=O)COC)[C@H]2CNC(=O)CC)cc1`, the compound was classed as inactive.
The entry for `Cc1ccccc1NCN1C(=O)C2C3C=CC(C3)C2C1=O` (configuration not stated) is “inactive”; for `Cc1ccc(-c2nnn(CC(=O)N(CC(=O)NCC3CCCO3)c3ccccc3)n2)o1` (configuration not stated) it is “inactive”; for `COc1nnc(-c2ccc(N3CCOCC3)c(NC(=O)c3ccccc3)c2)c2ccccc12` it is “inactive”.
Then `COC(=O)C[C@H]1CC[C@@H]2[C@@H](COc3ccc(NC(=O)Nc4cccc(F)c4)cc3C(=O)N2C)O1`, with “inactive”; and `C/C=C/c1ccc2c(c1)O[C@H](CN(C)C(=O)c1cnccn1)[C@H](C)CN([C@H](C)CO)S2(=O)=O`, with “inactive”.
With `CCN(C[C@H]1[C@@H](c2ccccc2)[C@@H](CO)N1C(=O)COC)S(C)(=O)=O`, the outcome was inactive.

The values above are taken from PubChem BioAssay AID720690 (Broad Institute, 2013).
